Over roughly 59,000 sequences, the read-out has its median near -0.00055; the lowest 2% begin near -2. Only a selection was taken, and the lowest values are over-represented in it overall.
Test: Identification of proteins required for the processing of the EWS-FLI1 nascent transcript;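 note: robust z of luciferase light less the median z of siRNAs with the same seed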
Conditions: TC32 Ewing sarcoma NR0B1-luc vs CMV-luc (EWS-FLI1 target promoter against control promoter), 48 h; screened at 20 nM (by protocol)
Method in brief: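 Readout: OneGlo luminescence, 48 h post-transfection, TC32-NR0B1-luc vs TC32-CMV-luc in parallel. siRNA 20 nM final, RNAiMax lipid, 600 cells/well; z-score-MAD transformed, then seed-adjusted.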

Point of comparison: UUCCGAAUGGAAACUCUGG against BCL7C, seed-corrected z-score 0.615. Against it:
- UCUUGAUACAGAUUCCAUC against RFX8 — lower, 0.516
- UCCUUUAGCACCUUCACCG against RAD23A — lower, -2.73
- UUGUUGUCAAUGUUAAUCG against SNX29P1 — lower, -0.677
- AUAUUUCAAGGCAAGCUUC against DNAJC5 — lower, 0.415
- AUGGUAGCGGAAGAAAUUC against TMEM205 — lower, -2.26
- UAAUCUUUAUUGUCACUAG against GRB7 — lower, -0.659
- UUUGGCAAGACUUAACUUG against SCGB1D2 — higher, 0.678
- AUUUUGUCACUGGAAAGGC against OIP5 — higher, 0.784
- UAUGCGCUUUGAGACUAGC against ZNF236 — lower, -0.344
- UUGAGGUUACUGGAGCUGC against ZNF683 — lower, -0.208
- AUCCUUAAUGUAACUAUUG against C12orf60 — lower, 0.108
- UAUAUCAUUAAGCAAUGCC against SF3B1 — lower, -3.22
- UAAGUAGACGUGCAGAUCA against MFSD6L — lower, 0.136
- UACUCGAAGAUCAUCUUGG against MYO6 — lower, -0.142
- AUAGUUCCCUCGAUGAGGC against CCS — lower, 0.322
- UCUCCUGUAACAGACUCUG against ERICH1 — higher, 0.83
- AUAGACAACUUUGAGGUCC against AP1S1 — lower, -0.000301
- UUCAGCACAGAGAAAUUCG against SHISA2 — higher, 1.31
- UUGUUACUAAGAUCAACAG against PIWIL4 — lower, -0.273
- UAAAAUAUCAAGCGAAUCA against LOC399886 — lower, 0.0836
- UACCGGGAUACAUGCAUGC against KIAA1551 — lower, -2.73
- AAACGAAACAUGACGACAC against RSG1 — lower, -0.0435
- UGAUGUACUCCACUGAUGC against TFEC — lower, -0.552
- UCUCUUUGUGGUGUACUUG against FGF13 — lower, -12.9
- AUACCGAUCAUAGCACAUC against OR2A12 — lower, 0.195
- UAUUAGGUCUUAUUUAUUC against NXNL2 — lower, 0.499
- UCUCUAUCAGUUCUCUUGG against RBM20 — lower, -0.358
- AAAGGGACACUGAUUCAGU against TRAM1 — lower, -2.59
- UCAGGGUAUUUGGUGAGGG against KCTD1 — lower, -0.632
- AUAAUACCAACUCAAAUGC against FRRS1L — higher, 1.1
- UUCUGAGCAGGUUCUACUG against SGOL1 — lower, -2.98
- UAGGUAACUAUUUCUUCUC against CHURC1 — higher, 1.33
- UCUUCUAUCUUGCACAUUG against NLRP9 — lower, 0.587
- UAGGUUACGUGUCCAGAGG against NR2F6 — lower, -0.85
- ACCAUUGUCAUUGCCUUGC against 1-Mar — lower, -1.24
- GAUUUCUUCAGGUGCUCCU against PDLIM7 — lower, -0.372
- UGUAGUAUAUGAUCGACCU against LOC728613 — lower, -11.7
- UAGGCGAUGAAGAGCGUGC against MC1R — lower, 0.184
- AAAGUAUCGGUAUUUGUCU against NDUFB9 — lower, 0.025
- AAUCUCAUGAGUUGCAACC against MMP26 — lower, -0.158
- UUCCGGUUCCUCAUCUUCU against NUCKS1 — lower, -0.00682
- UAAAGUACUGUCGUCAAUG against STOX2 — lower, -2.26
- UUGUGGUUCUCGGAUACGC against CDH15 — lower, -0.955
- GAAGCUAUCCCAGCUCUCA against RPL21P131 — lower, 0.152
- UGUUUUACAAGCAAUGUCC against TEX19 — lower, -2.08
- UGCUGUAUAAUAUCCUUGC against GALNT3 — lower, 0.503
- UUGUGCACCACGAGCAUGG against B3GNT7 — lower, -1.07
- UUCGUUGCAAAUCCCAUGC against SPTLC2 — lower, -3.22
- AAUCUUUGGAGUACGCUGG against B2M — lower, -0.0765
- UAGACAUACAUUGAACUCC against SPINK6 — higher, 1.21
- UGUACUUUAAUAGAGAUAC against MRPS10 — lower, -0.197
- UACCCAAUAAAGGUCUACC against LMO2 — higher, 0.642
- UACGGUUCUUCCUGGUUGG against C1QA — higher, 1.29
- UUCCAUAUAGCAGUGCACU against NDUFAF1 — higher, 1.09
- UAGGGUUUGCCUUCGUGCU against CRIP1 — lower, -3.24
- UCAAGCAUCGUGUUGAGCC against TGFBI — lower, -0.445
- UCAAAUUCGUCCUGGGUCC against UGT1A5 — lower, -1.44
- UGAAGGAAGAAUCGUCGCC against PTHLH — lower, -0.782
- UUUCCGAUGAUGGUAACCA against OR7C2 — lower, 0.217
- UCAGGUAGCAGGGUAUUGG against LTA4H — lower, -0.0663
- UCCCAAUUCAGAUCUAUGG against FBXO42 — lower, 0.112
- UCAGGUGUAGGAUUCCGAC against XAGE2 — lower, -2.85
- UUUGUUGACUGCUUGACUG against METAP1D — lower, 0.33
- AACCUGUAUGCAUCAACUG against BMS1P11 — higher, 2.32
- UACUGUUCCACUAGCUUCG against SF3A1 — lower, -1.91
- UCUGUAACCUUGGUAAGGC against C10orf2 — lower, 0.0621
- UGGUUGAUUAGUAAAGCAC against C10orf113 — lower, -0.339
- ACUGUUAUCAGGAAAGUCC against PLCB2 — lower, -0.539
- UGUCUUUGUAGGCAGCUGG against CLDN14 — lower, -2.18
- UAAAGAGUAAAGGUCUUCC against ZNF540 — higher, 0.799
- UAUGGACCCAUCAUACUGG against CADM4 — higher, 0.833
- UAUUGAACUUCAAGGGUCG against EFTUD2 — lower, -2.91
- UUGGUCUGUAGUACUGUUC against SNX27 — lower, -2.17
- UUUGUGCCCUGCGUUUAUC against KCND3 — lower, -0.731
- AGGUGGAAGAGAAAUAUCU against OR4D11 — lower, -0.264
- UCAAGUUACAGGUUCGGGC against DRG1 — higher, 1.09
- UAUUUGUAGCCCAAGAAGG against YIF1B — lower, 0.101
- UUUCUGAUCAGGUCCAUGA against SLC1A6 — lower, -0.114
- UCAUAGUUGAGCAAGGUGG against AOC3 — lower, -0.116
- UCCGUAUCCAGCUCGUCCU against NXNL1 — lower, -1.17
- UUCAAUGCAAGCAAGCUUG against OR4L1 — lower, 0.45
- UUGCGAACAUUGCCUGUGC against MEP1A — lower, 0.216
- UCUUUAUCUAGAGGCAUUC against LOC728040 — lower, -2.35
- UUUAUUCUAAACACGUACU against RHBDD3 — lower, -0.246

Reference: PubChem BioAssay AID1159506 (National Center for Advancing Translational Sciences (NCATS), 2015)
